Results published in PubChem BioAssay.
For some assays here: Potency and affinity values are given separately. Activity calls are given as the source filed them. Unless noted, no rule for the calls is given here.

These molecules were tested against Protein kinase 7 (PK7), Plasmodium falciparum 3D7 (PF3D7_0213400) (UniProt Q7YTF7) (assay: inhibition of Plasmodium PK7 catalytic activity – biochemical, TCAMS antimalarial set, Kinase-Glo luminescence (AID 1159587)). Details: recombinant PfPK7, Kinase-Glo ATP depletion luminescence.
Protein kinase 7 (PK7), Plasmodium falciparum 3D7 (PF3D7_0213400), sequence (Q7YTF7 1-343): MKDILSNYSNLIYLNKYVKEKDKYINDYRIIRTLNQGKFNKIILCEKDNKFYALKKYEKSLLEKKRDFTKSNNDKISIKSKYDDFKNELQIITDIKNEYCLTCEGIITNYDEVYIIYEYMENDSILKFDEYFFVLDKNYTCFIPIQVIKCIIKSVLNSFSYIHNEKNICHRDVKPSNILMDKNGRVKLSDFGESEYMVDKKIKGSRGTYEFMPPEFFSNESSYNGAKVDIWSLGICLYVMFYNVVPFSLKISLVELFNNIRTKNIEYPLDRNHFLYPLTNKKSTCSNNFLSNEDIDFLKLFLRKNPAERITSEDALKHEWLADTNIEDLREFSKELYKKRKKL

outcome, inactive:
CC(=O)Nc1ccc(C(=O)Nc2cccc(-c3cccc(-c4nc5c(C)cccc5[nH]4)c3)c2)cn1
Nc1nc2c(c(=O)[nH]1)-c1cccc(Br)c1CC2
NC(=O)c1cccc(-n2ccc3cc(CNC4Cc5ccccc5C4)ccc32)c1
Cc1[nH]c(C)c(-c2ccc(OCc3cc(F)cc(F)c3)nc2)c(=O)c1Br
C[C@@H]([C@@H](CCCCc1ccccc1)C(=O)N[C@H](C(=O)Nc1cccnc1)C(C)(C)C)N(O)C=O
CCNC(=O)NC1CCN(Cc2c(-c3cccs3)nc3ccccc3c2C(=O)N[C@@H](C)C2CCCCC2)CC1
Cc1[nH]c(C)c(-c2ccc(OCCCc3ccccn3)cc2)c(=O)c1Br
Cn1cncc1C(=O)Nc1cccc(-c2csc(-c3nc4ccccc4[nH]3)c2)c1
FC(F)(F)c1ccc2nc(-c3cccc(-c4cccc(CN5CCN(c6ccncc6)CC5)c4)c3)[nH]c2c1
CN(Cc1ccc(NC(=O)NC2CCN(C(=O)/C=C/c3ccc(Cl)c(Cl)c3)CC2)cc1)C1CCOCC1
CC(=O)N1Cc2ccccc2C1=O
O=C(Nc1cccc(-c2ccc(CN3CCCC3)cc2)c1)c1ccc(Cl)cc1
Nc1nonc1-c1nc2c(-c3cccc(Cl)c3)nccc2n1CCCNC(=O)Cc1ccc(Cl)cc1
NC1CCN(c2cnn(Cc3cccc(NC(=O)Nc4ccc(-c5ccccc5)cc4)c3)c(=O)c2Cl)CC1
COc1ccc(NC(=O)Nc2ccc(-c3ccc(-c4nc5c(C)cccc5[nH]4)s3)cc2)cc1
Cc1cccc2[nH]c(-c3cccc(-c4ccc(NC(=O)c5ccoc5)cc4)c3)nc12
Cc1nc(-c2ccccc2)nc(N2CCN(C(=O)c3ccco3)CC2)c1Cc1ccccc1F
CC(=O)N(Cc1nc(-c2cc(Cl)c(Cl)s2)cs1)c1c(C)cccc1C
O=C(CSc1nc2ccccc2c(=O)n1CC1CCCO1)Nc1cc(C(F)(F)F)ccc1Cl (stereo not given)
CCCCCCCCn1c2c(c(=N)c3c1CCC3)CCCC2
O=[N+]([O-])c1ccc(C(O)CNCCc2ccccc2)cc1OCc1ccccc1 (stereo not given)
O=C(c1cccc(-c2ccc(-c3nc4ccc(C(F)(F)F)cc4[nH]3)cc2)c1)N1CCCCC1CN1CCC(O)C1 (stereo not given)
COc1ccc2nc(NC3=NC(c4ccccn4)(c4ccccn4)C(=O)N3C)[nH]c2c1
Cn1c(NC2CCN(CC3CCN(C(=O)/C=C/c4ccc(Cl)c(Cl)c4)CC3)CC2)nc2ccccc21
O=C(Nc1ccc(Cl)c(C(F)(F)F)c1)N[C@H]1CCN(CCCCCNC(=O)[C@@H]2C[C@H]2c2ccc(Cl)c(Cl)c2)C1
CN1CCc2cc(NS(=O)(=O)c3ccc(-c4ccc(Cl)s4)cc3)c(N3CCCCC3)cc2CC1
CCc1sc(-c2ccc(C(C)(C)C)cc2)nc1C(=O)NCCCN1CCCC1=O
COc1cc2nc(N3CCC(CNC(=O)/C=C/c4cccc(C)c4)CC3)nc(N)c2cc1OC
c1cc(CN2CCc3ccccc3CC2)cc(-c2c[nH]c3nc(NC4CCCC4)ncc23)c1
O=C(Nc1ccc(OC2CCN(Cc3ccc(F)cc3)CC2)c(Cl)c1)c1ccc(F)cc1
COc1cccc(OC2CCN(C(=O)c3cc(C(C)(C)C)nn3Cc3ccccc3)CC2)c1
CN1CCN(c2ccc3nccc(CCN4CCC(NCc5ccc6c(n5)NC(=O)CO6)CC4)c3n2)CC1
CCCCNS(=O)(=O)c1ccc(NC(=O)c2cc([N+](=O)[O-])ccc2Cl)cc1
OC(CNCc1ccccc1OCc1ccccc1)c1cccc(C(F)(F)F)c1 (stereo not given)
CCc1c[nH]c2c(N(c3ccccc3)S(C)(=O)=O)cc(C(=O)N[C@@H](Cc3ccccc3)[C@H](O)CNC(C)(C)CCCC(C)C)cc12
CC1(C)N=C(N)N=C(N)N1OCCCOc1cccc2ccccc12
Cc1cc(N[C@@H](Cc2ccccc2)C(=O)NC2CCCC2)nc(NCC2CCCCC2)n1
COc1ccc(CNc2nc(NCc3ccc(C(F)(F)F)cc3)c3cc(OC)c(OC)cc3n2)cc1OC
Clc1ccc(CNc2ccnc(NCCc3coc4ccccc34)n2)c(Cl)c1
COc1ccc2nccc([C@@H](O)CN3CCC(NC(=O)[C@@H]4Cc5ccccc5CN4C(=O)OC(C)(C)C)CC3)c2c1

The molecules below were run against Calcium-dependent protein kinase 4 (Plasmodium falciparum (isolate 3D7)) (UniProt Q8IBS5) (assay: PfCDPK4 kinase inhibitors, biochemical, TCAMS library (AID 1159588; cut-off not given, nearly all actives have IC50 up to about 0.91 µM)). Details: recombinant PfCDPK4, Kinase-Glo ATP depletion luminescence.
Calcium-dependent protein kinase 4 (Plasmodium falciparum (isolate 3D7)), sequence (Q8IBS5 whole entry, looked up): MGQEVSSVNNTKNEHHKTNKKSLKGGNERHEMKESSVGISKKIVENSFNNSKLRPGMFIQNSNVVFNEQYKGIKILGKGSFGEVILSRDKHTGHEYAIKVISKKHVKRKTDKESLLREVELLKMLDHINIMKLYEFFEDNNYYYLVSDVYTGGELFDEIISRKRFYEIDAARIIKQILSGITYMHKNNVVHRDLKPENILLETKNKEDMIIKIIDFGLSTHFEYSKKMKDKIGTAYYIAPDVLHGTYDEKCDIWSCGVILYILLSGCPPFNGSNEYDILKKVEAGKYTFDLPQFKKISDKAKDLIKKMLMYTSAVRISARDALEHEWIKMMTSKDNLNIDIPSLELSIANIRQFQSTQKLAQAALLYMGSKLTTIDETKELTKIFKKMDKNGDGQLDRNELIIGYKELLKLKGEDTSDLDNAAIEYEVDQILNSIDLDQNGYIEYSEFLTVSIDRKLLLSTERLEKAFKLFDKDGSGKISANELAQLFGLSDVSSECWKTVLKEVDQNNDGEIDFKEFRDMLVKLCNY

outcome, inactive:
CC(=O)Nc1ccc(C(=O)Nc2cccc(-c3cccc(-c4nc5c(C)cccc5[nH]4)c3)c2)cn1
Nc1nc2c(c(=O)[nH]1)-c1cccc(Br)c1CC2
NC(=O)c1cccc(-n2ccc3cc(CNC4Cc5ccccc5C4)ccc32)c1
Cc1[nH]c(C)c(-c2ccc(OCc3cc(F)cc(F)c3)nc2)c(=O)c1Br
C[C@@H]([C@@H](CCCCc1ccccc1)C(=O)N[C@H](C(=O)Nc1cccnc1)C(C)(C)C)N(O)C=O
CCNC(=O)NC1CCN(Cc2c(-c3cccs3)nc3ccccc3c2C(=O)N[C@@H](C)C2CCCCC2)CC1
Cc1[nH]c(C)c(-c2ccc(OCCCc3ccccn3)cc2)c(=O)c1Br
Cn1cncc1C(=O)Nc1cccc(-c2csc(-c3nc4ccccc4[nH]3)c2)c1
FC(F)(F)c1ccc2nc(-c3cccc(-c4cccc(CN5CCN(c6ccncc6)CC5)c4)c3)[nH]c2c1
CN(Cc1ccc(NC(=O)NC2CCN(C(=O)/C=C/c3ccc(Cl)c(Cl)c3)CC2)cc1)C1CCOCC1
CC(=O)N1Cc2ccccc2C1=O
O=C(Nc1cccc(-c2ccc(CN3CCCC3)cc2)c1)c1ccc(Cl)cc1
Nc1nonc1-c1nc2c(-c3cccc(Cl)c3)nccc2n1CCCNC(=O)Cc1ccc(Cl)cc1
NC1CCN(c2cnn(Cc3cccc(NC(=O)Nc4ccc(-c5ccccc5)cc4)c3)c(=O)c2Cl)CC1
COc1ccc(NC(=O)Nc2ccc(-c3ccc(-c4nc5c(C)cccc5[nH]4)s3)cc2)cc1
Cc1cccc2[nH]c(-c3cccc(-c4ccc(NC(=O)c5ccoc5)cc4)c3)nc12
Cc1nc(-c2ccccc2)nc(N2CCN(C(=O)c3ccco3)CC2)c1Cc1ccccc1F
CC(=O)N(Cc1nc(-c2cc(Cl)c(Cl)s2)cs1)c1c(C)cccc1C
O=C(CSc1nc2ccccc2c(=O)n1CC1CCCO1)Nc1cc(C(F)(F)F)ccc1Cl (stereo not given)
CCCCCCCCn1c2c(c(=N)c3c1CCC3)CCCC2
O=[N+]([O-])c1ccc(C(O)CNCCc2ccccc2)cc1OCc1ccccc1 (stereo not given)
O=C(c1cccc(-c2ccc(-c3nc4ccc(C(F)(F)F)cc4[nH]3)cc2)c1)N1CCCCC1CN1CCC(O)C1 (stereo not given)
COc1ccc2nc(NC3=NC(c4ccccn4)(c4ccccn4)C(=O)N3C)[nH]c2c1
Cn1c(NC2CCN(CC3CCN(C(=O)/C=C/c4ccc(Cl)c(Cl)c4)CC3)CC2)nc2ccccc21
O=C(Nc1ccc(Cl)c(C(F)(F)F)c1)N[C@H]1CCN(CCCCCNC(=O)[C@@H]2C[C@H]2c2ccc(Cl)c(Cl)c2)C1
CN1CCc2cc(NS(=O)(=O)c3ccc(-c4ccc(Cl)s4)cc3)c(N3CCCCC3)cc2CC1
CCc1sc(-c2ccc(C(C)(C)C)cc2)nc1C(=O)NCCCN1CCCC1=O
COc1cc2nc(N3CCC(CNC(=O)/C=C/c4cccc(C)c4)CC3)nc(N)c2cc1OC
c1cc(CN2CCc3ccccc3CC2)cc(-c2c[nH]c3nc(NC4CCCC4)ncc23)c1
O=C(Nc1ccc(OC2CCN(Cc3ccc(F)cc3)CC2)c(Cl)c1)c1ccc(F)cc1
COc1cccc(OC2CCN(C(=O)c3cc(C(C)(C)C)nn3Cc3ccccc3)CC2)c1
CN1CCN(c2ccc3nccc(CCN4CCC(NCc5ccc6c(n5)NC(=O)CO6)CC4)c3n2)CC1
CCCCNS(=O)(=O)c1ccc(NC(=O)c2cc([N+](=O)[O-])ccc2Cl)cc1
OC(CNCc1ccccc1OCc1ccccc1)c1cccc(C(F)(F)F)c1 (stereo not given)
CCc1c[nH]c2c(N(c3ccccc3)S(C)(=O)=O)cc(C(=O)N[C@@H](Cc3ccccc3)[C@H](O)CNC(C)(C)CCCC(C)C)cc12
CC1(C)N=C(N)N=C(N)N1OCCCOc1cccc2ccccc12
Cc1cc(N[C@@H](Cc2ccccc2)C(=O)NC2CCCC2)nc(NCC2CCCCC2)n1
COc1ccc(CNc2nc(NCc3ccc(C(F)(F)F)cc3)c3cc(OC)c(OC)cc3n2)cc1OC
Clc1ccc(CNc2ccnc(NCCc3coc4ccccc34)n2)c(Cl)c1
COc1ccc2nccc([C@@H](O)CN3CCC(NC(=O)[C@@H]4Cc5ccccc5CN4C(=O)OC(C)(C)C)CC3)c2c1
